From PubChem BioAssay (NCI)
About 79,000 compounds went through this panel and 15% of them were active in at least one assay; those are over-represented in the sample as a whole. Rule as the data show it: active = growth inhibition above about 70%; inactive = the rest. *1 amine or outer side, *2 acyl side, *3 side chain or, on linkers, in order; H or OH if unused. Where a SMILES comes first, the peptide text is derived from it. [ ]: non-standard residue; d: D form. X8 = C=CCC(O[*:1])C(=O)[*:2]; NMeV = CN[CH](C(=O)O)C(C)C; NMeA = CN[CH](C)C(=O)O; βAla = NCCC(=O)O

Columns and labels:
[1] = NCI Yeast Anticancer Drug Screen. Data for the rad50 strain (AID 155);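 also: 0% = growth of vehicle-only cultures of the same strain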; conditions: S. cerevisiae rad50 strain growth inhibition; at 50.0 µM; stronger effect = higher value
How it was run: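 Yeast carrying a defined DNA repair defect were exposed to test compounds, and growth was compared with vehicle-treated controls to give percent inhibition.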

[2] = NCI Yeast Anticancer Drug Screen. Data for the mec2-1 strain (AID 157); conditions: S. cerevisiae mec2-1 strain, at 50.0 µM, stronger effect = higher value
How it was run: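 Yeast mec2-1 mutant treated with compound. Readout: growth inhibition vs vehicle controls.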

[3] = NCI Yeast Anticancer Drug Screen. Data for the sgs1 mgt1 strain (AID 161);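 also: 0% = growth of cultures given vehicle only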; conditions: S. cerevisiae sgs1 mgt1 strain, at 50.0 µM, stronger effect = higher value
How it was run: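 Mutant yeast exposed to compound; growth scored against vehicle-only wells.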

[4] = NCI Yeast Anticancer Drug Screen. Data for the cln2 rad14 strain (AID 165);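 also: 0% = growth equal to vehicle treated cultures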; conditions: S. cerevisiae cln2 rad14 strain, at 50.0 µM, stronger effect = higher value
How it was run: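 cln2 rad14 yeast strain; compound exposure; growth inhibition read vs vehicle controls.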

[5] = NCI Yeast Anticancer Drug Screen. Data for the bub3 strain (AID 167); conditions: S. cerevisiae bub3 mutant strain, at 50.0 µM, stronger effect = higher value
How it was run: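 Compounds were applied to a genetically altered yeast strain carrying a cell-cycle control defect. Growth inhibition was scored against vehicle-treated controls.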

[6] = NCI Yeast Anticancer Drug Screen. Data for the mlh1 rad18 strain (AID 175); conditions: S. cerevisiae mlh1 rad18 strain growth inhibition; at 50.0 µM; stronger effect = higher value
How it was run: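 Yeast w/ defined DNA-repair lesions; compound exposure; growth vs vehicle controls → % inhibition.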

Measured: growth inhibition

COC(=O)C(C)CC(C)C(=O)OC (configuration not stated)
inactive: [1] 19.6% | [2] -15.8% | [3] 17.6% | [4] 12.7% | [5] -2.95% | [6] 16.4%

CC1(O)CCC2CC1C2(C)CO (configuration not stated)
inactive: [1] 2% | [2] 7.45% | [3] -9.15% | [4] -28.4% | [5] -7.05% | [6] 3.1%

CC(C)(C)OC(=O)NNC(=O)c1ccc([N+](=O)[O-])cc1
inactive: [1] 17.2% | [2] -9.8% | [3] -2.5% | [4] 30.6% | [5] 3.75% | [6] 5.8%

N#CCCC(=O)c1ccccc1
inactive: [1] -1.5% | [2] -19.1% | [3] -1.15% | [4] -2.65% | [5] 5.15% | [6] 16.9%

O=c1[nH]c(=O)c2nnoc2[nH]1
inactive: [1] 12.4% | [2] 7.65% | [3] 4.55% | [4] -20.2% | [5] 7.4% | [6] -16.5%

c1ccc(B2OCC(C3OB(c4ccccc4)OC4COB(c5ccccc5)OC43)O2)cc1 (configuration not stated)
inactive: [1] 32.5% | [2] -2.45% | [3] -1.2% | [4] -30.9% | [5] -23.2% | [6] 23.6%

Clc1ccc(C2SCCS2)c(Cl)c1
inactive: [1] 56.8% | [2] 28.2% | [3] 59.1% | [4] 31.8% | [5] 33.8% | [6] 38.5%

CC(C)C1c2ccccc2C(=O)C1C(N)=O (configuration not stated)
inactive: [1] -16.9% | [2] -11.4% | [3] -12.8% | [4] -22.6% | [5] -4.55% | [6] -10.4%

COc1ccc(/C=C2\C(=O)N(C(=O)c3ccc(NC(C)=O)cc3)N=C2C)cc1
inactive: [1] -27.6% | [2] -36.2% | [3] -39.2% | [4] -0.3% | [5] -20.9% | [6] -41.2%

CCCC#CCN(C(C)C)C(C)C
inactive: [1] -12.4% | [2] 1.65% | [3] -6.35% | [4] 29.2% | [5] -5.25% | [6] -7.85%

Cc1ccc(S(=O)(=O)/C=C\S(=O)(=O)c2ccc(C)cc2)cc1
inactive: [1] -7.35% | [2] -3.15% | [3] 5.15% | [4] -28.4% | [5] 3.15% | [6] 2.7%

NC(CCC(F)(F)F)C(=O)O (configuration not stated)
inactive: [1] -4.1% | [2] -7.95% | [3] 7.2% | [4] 18.6% | [5] 17.5% | [6] 6.65%

CC(C)[N+](=C1O[B-](c2ccccc2)(c2ccccc2)O[B-]1(c1ccccc1)[C+]1CCCCC1)C(C)C (configuration not stated)
inactive: [1] -51.1% | [2] -4.45% | [3] 10.8% | [4] 19.8% | [5] 2.15% | [6] 2.2%

CC(C)/C=C1\CCC(CN2CCCC2)C1=O (configuration not stated)
inactive: [1] 61.5% | [2] 34.6% | [3] 48.5% | [4] 44.5% | [5] 40.7% | [6] 63.5%

CC(C)OC(=O)N1CCCC1
inactive: [1] 12% | [2] 13.8% | [3] 6.05% | [4] -20% | [5] 13.9% | [6] -17.4%

CCC(C(=O)O)(C(C)C)C(C)C
inactive: [1] 5.8% | [2] 30.9% | [3] 12.9% | [4] 12.4% | [5] -0.05% | [6] 8.1%

CCCCCCOC(=O)C(C)(O)C(Cl)c1ccccc1 (configuration not stated)
inactive: [1] 3.95% | [2] -0.45% | [3] -5.4% | [4] 3.9% | [5] 9.3% | [6] -10.2%

Cc1ccc(N=Nc2c(O)c(C(=O)O)cc3ccccc23)c(S(=O)(=O)O)c1
inactive: [1] 12.3% | [2] -8.35% | [3] -7.5% | [4] -45.2% | [5] 5.9% | [6] 26.4%

Cc1ccc2c(c1)[nH]c(=S)n2/C=C(\c1ccccc1)S(=O)Cc1ccccc1 (configuration not stated)
inactive: [1] -23.7% | [2] -25.6% | [3] -19.9% | [4] 0.3% | [5] -28.1% | [6] -26.2%

Cc1ccccc1C(=O)c1ccccc1Cc1cccc2ccccc12
inactive: [1] -2.4% | [2] -10.3% | [3] -10.2% | [4] 1.1% | [5] 8.95% | [6] -22.9%

COC(=O)C(=O)Cc1nc2ccccc2s1
inactive: [1] 6.25% | [2] 1.35% | [3] 6.15% | [4] -29.8% | [5] -7.3% | [6] 7.3%

CCOC(=O)N1CCN(Cc2cc(=O)n3ccc(C)cc3n2)CC1
inactive: [1] 21.8% | [2] 2.8% | [3] 3.7% | [4] 12.5% | [5] 17.4% | [6] 22.1%

C#CC(C)(O)c1ccccc1 (configuration not stated)
inactive: [1] -1.15% | [2] -22.1% | [3] -7.75% | [4] -21.6% | [5] -1.95% | [6] -11.6%

O=C(Nc1ccc(Cl)cc1)c1cccnc1
inactive: [1] 10.1% | [2] -10.7% | [3] 32.8% | [4] -8.5% | [5] 34.4% | [6] 15.6%

OC(c1cc(C2CCCCC2)nc2ccccc12)C1CCCCN1 (configuration not stated)
inactive: [1] -13.1% | [2] -0.85% | [3] 8.85% | [4] 2.6% | [5] -5.7% | [6] -12.7%

C=CCC1OC(=O)CCNC(=O)C(C)N(C)C(=O)C(C(C)C)N(C)C(=O)C(C(C)CC)NC(=O)C2CCCN2C1=O (configuration not stated) (cyclo([X8]PI[NMeV][NMeA][βAla]); configuration not given here)
inactive: [1] 15.3% | [2] 10.1% | [3] 5.55% | [4] 11.5% | [5] 8.35% | [6] 17.8%

CCN(CC)CCOC(=O)c1ccc(NC(=O)Nc2ccc(Br)cc2)cc1
inactive: [1] 4.6% | [2] -4.95% | [3] 30.1% | [4] 0.25% | [5] 8.05% | [6] 11.2%

CC[n+]1ccc(/C=C\c2c(Cl)cccc2Cl)cc1
inactive: [1] -1.45% | [2] -17.6% | [3] 5.65% | [4] 3% | [5] 7.8% | [6] 12.1%

CC(C)N(C(=O)C12C3C4C5C3C1(C#N)C5C42)C(C)C (configuration not stated)
inactive: [1] 10.1% | [2] 6.95% | [3] 12.1% | [4] 5.95% | [5] 2.35% | [6] -9.45%

O=C(Nc1cccc(C(=O)Nc2ccc3cc(S(=O)(=O)O)cc(S(=O)(=O)O)c3c2)c1)Nc1cccc(C(=O)Nc2ccc3cc(S(=O)(=O)O)cc(S(=O)(=O)O)c3c2)c1
inactive: [1] 6.8% | [2] 34.1% | [3] 9.25% | [4] -3% | [5] 3.65% | [6] 33%

O=C1c2cccc([N+](=O)[O-])c2C(=O)c2cccc(Cl)c21
inactive: [1] 29.2% | [2] 9.35% | [3] -4.15% | [4] -17.9% | [5] 32.5% | [6] 42.9%

O=C1C=C(NCCc2ccccc2)c2ccccc2C1=O
inactive: [1] 38.5% | [2] -8.6% | [3] 16.6% | [4] 9.15% | [5] 40.4% | [6] -5.1%

CCN(CC)C(=O)CC1(O)CCCCC1
inactive: [1] -9.7% | [2] -11.2% | [3] -3.15% | [4] -9.65% | [5] 2.3% | [6] 4.2%

CCOC(=O)/C(=C\n1c(=S)[nH]c2cc(C)ccc21)C(=O)c1ccccc1
inactive: [1] -41.2% | [2] -60.5% | [3] -18.8% | [4] 10.8% | [5] -14.2% | [6] -13.5%

CCCCCCCCNC(C(=O)c1ccc(Cl)cc1)c1ccc(Cl)cc1 (configuration not stated)
inactive: [1] 8.05% | [2] 17.4% | [3] 21.6% | [4] -18.3% | [5] -8% | [6] 25.8%

O=C1Cn2c(cc(=O)c3ccccc32)O1
inactive: [1] 37.5% | [2] 13.6% | [3] 5.9% | [4] -9.35% | [5] 9.8% | [6] 14.8%

CC(=O)Nc1cc2cc(NS(=O)(=O)c3cc(C(F)(F)F)cc(C(F)(F)F)c3)ccc2oc1=O
inactive: [1] 0% | [2] -10.2% | [3] -4.9% | [4] 17.4% | [5] -9.95% | [6] 10.9%
